# Measurements taken from PubChem BioAssay.
# Where “and” joins values, the source holds several entries; their conditions need not be identical. Identical values can stand only once. Results filed as inconclusive are left out. Calls of active or inactive are those of the source. Unless noted, no stated cut-off is given here; in the data, active means inhibition above about 80%; inactive means the rest.
# How the values were obtained:
# [1] = viability loss in pontine glioma line – cell-based, SU-DIPG-XXV, MIPE5.0, CellTiter-Glo, qHTS, dose response (AID 1347065; cut-off not given, nearly all actives have AC50 up to about 26 µM;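 further: cells exposed to compound for 48 hours before ATP readout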); settings: CellTiter-Glo ATP luminescence
# [2] = JHH-DIPG-1 glioma cell viability, MIPE5.0 library, CellTiter-Glo luminescence, qHTS (AID 1347067; cut-off not given, nearly all actives have AC50 up to about 26 µM;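 further: cells exposed to compound for 48 hours before readout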); settings: JHH-DIPG-1 glioma viability, CellTiter-Glo ATP luminescence
# [3] = growth inhibition of DIPG cells – cell-based, MIPE5.0 library, qHTS (AID 1347068; cut-off not given, nearly all actives have IC50 up to about 30 µM); settings: SU-DIPG-XXV viability
# [4] = viability loss with induced miR-34 in A549 – imaging, A549 dox-inducible miR-34, nuclei and caspase counts, primary screen (AID 1347080;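 active means compounds whose cell count with miR-34 switched on is under 0.7 times the count with it off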); settings: A549 miR-34 inducible, Hoechst nuclei count, 48 h
# [5] = blockers of cellular phospholipid synthesis – cell-based, LOPAC library, screen 4, primary screen (AID 1347384; call rule not given here); settings: animal cells, phospholipid biosynthesis inhibition screen; at 10 µM
# [6] = target: NAD(+) hydrolase SARM1 (Homo sapiens) (UniProt Q6SZW1); assay: blocking NAD cleavage by SARM1 SAM-TIR – cell lysate, NAD-Glo luminescence (AID 1508614;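 active means compound whose remaining NAD level is above about 45 nM, limit read from the data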); settings: SAM-TIR HEK293T lysate NADase, at 1 µM, stronger effect = higher value
# Sequence of NAD(+) hydrolase SARM1 (Homo sapiens) (Q6SZW1 whole entry, looked up, the tested form may be a part): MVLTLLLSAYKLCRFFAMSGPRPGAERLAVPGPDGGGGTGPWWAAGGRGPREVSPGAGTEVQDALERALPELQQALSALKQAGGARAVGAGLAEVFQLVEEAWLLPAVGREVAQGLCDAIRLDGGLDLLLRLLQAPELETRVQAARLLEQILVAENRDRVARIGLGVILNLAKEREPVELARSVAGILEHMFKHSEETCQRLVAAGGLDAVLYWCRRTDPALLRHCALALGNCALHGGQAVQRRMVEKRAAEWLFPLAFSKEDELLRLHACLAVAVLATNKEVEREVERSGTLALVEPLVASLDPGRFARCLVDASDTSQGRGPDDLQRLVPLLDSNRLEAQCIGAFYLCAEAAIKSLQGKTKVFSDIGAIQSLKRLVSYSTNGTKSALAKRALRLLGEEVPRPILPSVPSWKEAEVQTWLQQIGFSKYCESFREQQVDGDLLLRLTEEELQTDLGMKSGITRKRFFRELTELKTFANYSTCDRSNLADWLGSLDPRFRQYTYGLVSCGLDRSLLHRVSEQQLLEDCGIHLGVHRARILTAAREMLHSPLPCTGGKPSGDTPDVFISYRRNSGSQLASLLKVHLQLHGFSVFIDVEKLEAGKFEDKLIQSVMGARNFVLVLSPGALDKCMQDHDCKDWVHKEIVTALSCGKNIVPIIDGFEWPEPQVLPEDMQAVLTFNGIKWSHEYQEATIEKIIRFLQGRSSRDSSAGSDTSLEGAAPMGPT
# [7] = target: Mitogen-activated protein kinase 7 (Homo sapiens) (UniProt Q13164); assay: Gal4-ERK5 driven luciferase induction – cell-based, HTS, primary screen (AID 1508626;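 active means luciferase signal above three times the same-plate solvent-only control wells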;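 further: luciferase driven by Gal4-ERK5 fusion binding five Gal4 sites before minimal TATA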); settings: HeLa Gal4-ERK5 transactivation, 18 h, at 5 µM, stronger effect = higher value
# Sequence of Mitogen-activated protein kinase 7 (Homo sapiens) (Q13164 whole entry, looked up, the tested form may be a part): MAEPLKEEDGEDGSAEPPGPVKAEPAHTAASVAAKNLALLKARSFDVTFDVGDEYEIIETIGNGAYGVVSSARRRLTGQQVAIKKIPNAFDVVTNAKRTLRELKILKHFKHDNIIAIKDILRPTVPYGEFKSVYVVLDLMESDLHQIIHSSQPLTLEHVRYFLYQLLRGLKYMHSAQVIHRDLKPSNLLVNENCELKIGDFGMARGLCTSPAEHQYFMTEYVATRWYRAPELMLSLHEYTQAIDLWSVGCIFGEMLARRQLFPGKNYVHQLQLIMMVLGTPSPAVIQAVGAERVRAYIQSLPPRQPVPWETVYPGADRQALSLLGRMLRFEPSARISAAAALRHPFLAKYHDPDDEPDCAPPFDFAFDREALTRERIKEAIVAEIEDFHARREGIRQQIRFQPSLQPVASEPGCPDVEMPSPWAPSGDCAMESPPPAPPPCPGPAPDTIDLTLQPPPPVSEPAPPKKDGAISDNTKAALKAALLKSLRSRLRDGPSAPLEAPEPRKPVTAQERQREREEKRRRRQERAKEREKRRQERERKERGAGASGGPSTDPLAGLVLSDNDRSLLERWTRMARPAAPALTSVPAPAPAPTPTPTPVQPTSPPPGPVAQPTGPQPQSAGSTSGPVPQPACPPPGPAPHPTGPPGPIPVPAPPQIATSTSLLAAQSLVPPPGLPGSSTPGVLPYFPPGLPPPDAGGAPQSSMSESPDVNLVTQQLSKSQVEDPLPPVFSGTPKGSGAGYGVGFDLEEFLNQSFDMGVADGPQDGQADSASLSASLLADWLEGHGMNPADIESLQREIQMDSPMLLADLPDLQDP
# [8] = galactose survival enhancers in mitochondrial complex I cybrids – cell-based, galactose medium, ATP luminescence, primary screen (AID 1645843;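 active means z-score of at least 1.8 in each of two replicates, scored against plate mean and spread of sample wells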;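 further: positive z means more ATP and so rescue of galactose-driven cybrid death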); settings: complex I mutant cybrid cells, 72 h, stronger effect = higher value
# [9] = growth inhibition, single agent or in combination, cell-based, chromothripsis tumors, cisplatin or BGB combos (AID 1671449); settings: LFS_MB_P medulloblastoma cells;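 further: cells exposed for 96 hours; 0% = vehicle DMSO and 100% = killing by high DMSO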
# [10] = growth inhibition, single agent and combos, cell-based, chromothripsis tumors, cisplatin or BGB combos (AID 1671450); settings: HDN33 neuroblastoma cells, stronger effect = higher value;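 further: cells exposed to compound for four days; 0% = vehicle DMSO and 100% = cell killing by high DMSO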
# [11] = growth inhibition, single agents and combos, ICB984, cell-based, cisplatin or BGB combos, synergistic combos for chromothripsis tumors (AID 1671451; call rule not given here;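 further: cells exposed for 96 hours before readout; 0% = vehicle DMSO and 100% = killing by high DMSO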); settings: ICB984 medulloblastoma cells, drug combinations, stronger effect = higher value
# [12] = growth inhibition, single agents and combos, LFS_MB_1R, cell-based, cisplatin or BGB combos, synergistic combos for chromothripsis tumors (AID 1671452); settings: LFS_MB_1R medulloblastoma cells, stronger effect = higher value;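 further: cells exposed for 96 hours before readout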
# [13] = growth inhibition, single agents and combos, HTB85, cell-based, BGB or cisplatin IC20 combos, synergistic combos for chromothripsis tumors (AID 1671453); settings: HTB85 osteosarcoma cells, drug combinations, stronger effect = higher value;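 further: cells exposed for 96 hours before readout; 0% = vehicle DMSO and 100% = high DMSO killing control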
# [14] = growth inhibition, single agents and combos, CRL2098, cell-based, BGB or cisplatin IC20 combos, synergistic combos for chromothripsis tumors (AID 1671454); settings: CRL2098 osteosarcoma cells, drug combinations, stronger effect = higher value;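 further: cells exposed for 96 h before readout; 0% = vehicle DMSO and 100% = killing by high DMSO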
# [15] = growth inhibition, single agents and combos, HD-MB03, cell-based, BGB or cisplatin IC20 combos, synergistic combos for chromothripsis tumors (AID 1671455; in the data active means inhibition above about 83%;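 further: 0% = vehicle DMSO and 100% = high DMSO as cytotoxic control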); settings: HD-MB03 medulloblastoma cells, stronger effect = higher value
# [16] = growth inhibition of DIPG cells – cell-based, MIPE4.0 library, CellTiter-Glo luminescence, qHTS (AID 1347066; cut-off not given, nearly all actives have AC50 up to about 30 µM;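 further: cells exposed to compound for 48 hours before readout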); settings: SU-DIPG-VI viability, CellTiter-Glo ATP luminescence
# [17] = MELAS cybrid and Rieske KO viability enhancers – cell-based, MELAS cybrids, Rieske KO mouse fibroblasts, CellTiter-Glo, primary screen (AID 1508586;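 active means mean z-score across replicates of 1.96 or higher in either the MELAS or the Rieske mutant cell line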;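 further: z relative to plate mean and SD of compound and empty wells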); settings: low glucose
# [18] = stronger effect = lower value, cell number ratio, induced over uninduced
# [19] = measured here: relative caspase fold change +Dox/-Dox
# [20] = measured here: total cells with miR-34 induction, stronger effect = lower value
# [21] = measured here: total cells without miR-34 induction
# [22] = at 0.5 µM, stronger effect = higher value
# [23] = measured here: combination with BGB IC20, at 0.005 µM
# [24] = measured here: combination with BGB IC40, at 0.005 µM
# [25] = measured here: combination with BGB IC40, at 0.05 µM
# [26] = measured here: combination with cisplatin, at 0.5 µM, stronger effect = higher value
# [27] = measured here: combination with cisplatin, at 5 µM, stronger effect = higher value
# [28] = measured here: with BGB IC20 combination, at 0.5 µM
# [29] = measured here: with cisplatin IC20 combination, at 0.5 µM
# [30] = measured here: 5 uM single agent, at 5 µM
# [31] = measured here: combination with cisplatin, at 0.5 µM
# [32] = measured here: combination with cisplatin, at 5 µM
# [33] = measured here: with BGB IC20, at 0.5 µM
# [34] = measured here: with BGB IC20, at 5 µM
# [35] = measured here: with cisplatin IC20, at 0.5 µM
# [36] = measured here: with cisplatin IC20, at 5 µM
# [37] = measured here: combination with BGB at IC20, at 0.5 µM
# [38] = measured here: combination with cisplatin at IC20, at 0.5 µM
# [39] = measured here: combo with BGB at IC20, at 0.5 µM
# [40] = measured here: combo with cisplatin at IC20, at 0.5 µM
# [41] = MELAS cybrid survival, CellTiter-Glo 48 h, stronger effect = higher value
# [42] = Rieske KO mouse fibroblast survival, CellTiter-Glo 72 h
smiles,measurement,setting,value
O=NN(CCCl)C(=O)NCCCl,outcome,[1],inactive
same,outcome,[2],inactive
same,outcome,[3],inactive
same,fold change,[4]; [18],0.948 (inactive) and 0.902 (inactive)
same,fold change,[4]; [19],1.47 and 4.57
same,cell count,[4]; [20],8130 and 9540
same,cell count,[4]; [21],8570 and 10600
same,outcome,[5],inactive
same,remaining NAD,[6],10 nM (inactive)
same,luciferase signal,[7],204 AU (inactive)
same,z-score,[8],-0.84 (inactive)
same,inhibition,[9]; [22],-2.88% (inactive)
same,inhibition,[9]; [23],-4.26%
same,inhibition,[9]; [24],-31.6%
same,inhibition,[9]; [25],-3.31%
same,inhibition,[9]; [26],2.24%
same,inhibition,[9]; [27],-36.8%
same,inhibition,"[10]; BGB combo, at 5 µM",-14.5%
same,inhibition,[10]; at 0.5 µM,6.29% (inactive)
same,inhibition,"[10]; cisplatin combo, at 5 µM",-3.04%
same,inhibition,[10]; [28],11.2%
same,inhibition,[10]; [29],-4.17%
same,inhibition,"[10]; single agent, at 5 µM",-8.15%
same,inhibition,"[11]; BGB IC20 combo, at 0.005 µM",5.44%
same,inhibition,"[11]; BGB IC40 combo, at 0.005 µM",-42.6%
same,inhibition,"[11]; BGB IC40 combo, at 0.05 µM",-39%
same,inhibition,[11]; at 0.5 µM,-40.7% (inactive)
same,inhibition,"[11]; cisplatin combo, at 0.05 µM",-44.5%
same,inhibition,"[11]; cisplatin combo, at 0.5 µM",-65.9%
same,inhibition,"[11]; cisplatin combo, at 5 µM",-35.2%
same,inhibition,[11]; [30],-15.7%
same,inhibition,[12]; at 0.5 µM,-12.2% (inactive)
same,inhibition,[12]; [25],-13.6%
same,inhibition,[12]; [31],10.3%
same,inhibition,[12]; [32],-12%
same,inhibition,[13]; at 0.5 µM,-10.6% (inactive)
same,inhibition,[13]; [33],-23%
same,inhibition,[13]; [34],17.7%
same,inhibition,[13]; [35],-10.4%
same,inhibition,[13]; [36],11.5%
same,inhibition,"[13]; single agent, at 5 µM",11%
same,inhibition,[14]; at 0.5 µM,-22.8% (inactive)
same,inhibition,[14]; [37],-7.62%
same,inhibition,[14]; [38],2.1%
same,inhibition,[15]; at 0.5 µM,-9.81% (inactive)
same,inhibition,[15]; [39],-13.2%
same,inhibition,[15]; [40],-3.83%
O=c1oc2c(O)c(O)cc3c(=O)oc4c(O)c(O)cc1c4c23,outcome,[1],inactive
same,outcome,[16],inactive
same,outcome,[2],inactive
same,outcome,[3],inactive
same,remaining NAD,[6],10 nM (inactive)
same,luciferase signal,[7],60 AU (inactive)
same,inhibition,[9]; [22],-26.4% (inactive)
same,inhibition,[9]; [23],13.8%
same,inhibition,[9]; [24],-25.9%
same,inhibition,[9]; [25],-14%
same,inhibition,[9]; [26],-13.4%
same,inhibition,[9]; [27],-36.9%
same,inhibition,"[10]; BGB combo, at 5 µM",-24.4%
same,inhibition,[10]; at 0.5 µM,-5.05% (inactive)
same,inhibition,"[10]; cisplatin combo, at 5 µM",3.04%
same,inhibition,[10]; [28],-1.3%
same,inhibition,[10]; [29],-3.36%
same,inhibition,"[10]; single agent, at 5 µM",-3.55%
same,inhibition,"[11]; BGB IC20 combo, at 0.005 µM",10.1%
same,inhibition,"[11]; BGB IC40 combo, at 0.005 µM",-45.8%
same,inhibition,"[11]; BGB IC40 combo, at 0.05 µM",-40.1%
same,inhibition,[11]; at 0.5 µM,-16.9% (inactive)
same,inhibition,"[11]; cisplatin combo, at 0.05 µM",-45.7%
same,inhibition,"[11]; cisplatin combo, at 0.5 µM",-24.8%
same,inhibition,"[11]; cisplatin combo, at 5 µM",-34.2%
same,inhibition,[11]; [30],-15.6%
same,inhibition,[12]; at 0.5 µM,-12.6% (inactive)
same,inhibition,[12]; [25],-1.97%
same,inhibition,[12]; [31],-11.4%
same,inhibition,[12]; [32],-1.35%
same,inhibition,[13]; at 0.5 µM,-9.37% (inactive)
same,inhibition,[13]; [33],-9.05%
same,inhibition,[13]; [34],-11.1%
same,inhibition,[13]; [35],-24.3%
same,inhibition,[13]; [36],-7.84%
same,inhibition,"[13]; single agent, at 5 µM",28.9%
same,inhibition,[14]; at 0.5 µM,-20.7% (inactive)
same,inhibition,[14]; [37],-5.49%
same,inhibition,[14]; [38],-39.6%
same,inhibition,[15]; at 0.5 µM,11.2% (inactive)
same,inhibition,[15]; [39],-0.451%
same,inhibition,[15]; [40],-7.75%
Clc1ccc(C(c2ccccc2Cl)C(Cl)Cl)cc1 (stereo not drawn),AC50,[16],23.5 µM (active)
same,AC50,[2],20.9 µM (active)
same,fold change,[4]; [18],1.02 (inactive) and 0.901 (inactive) and 0.92 (inactive)
same,fold change,[4]; [19],1.69 and 0.413 and 1.68
same,cell count,[4]; [20],9100 and 8310 and 10700
same,cell count,[4]; [21],8890 and 9220 and 11600
same,outcome,[5],inactive
same,z-score,[17]; [41],-0.255 (inactive) and -0.0992 (inactive)
same,z-score,[17]; [42],0.722 and 0.331
same,remaining NAD,[6],10 nM (inactive)
same,luciferase signal,[7],56 AU (inactive)
same,z-score,[8],-1.24 (inactive)
CC/C(=C(/CC)c1ccc(O)cc1)c1ccc(O)cc1,outcome,[1],inactive
same,outcome,[3],inactive
same,z-score,[17]; [41],0.343 (inactive) and 0.665 (inactive)
same,z-score,[17]; [42],-0.0589 and -0.544
same,remaining NAD,[6],10 nM (inactive)
same,luciferase signal,[7],56 AU (inactive)
same,z-score,[8],-0.645 (inactive)
